Several values for one entry are separate records, joined by “and”; a condition that tells them apart may be missing. Equal values may be shown once.
How the values were obtained:
[1] = target: Tyrosine-protein kinase SYK (Homo sapiens) (UniProt P43405); conditions: at 1 µM
[2] = target: T1, Tyrosine-protein kinase Tec (Homo sapiens) (UniProt P42680); conditions: at 0.1 µM
T1 sequence (whole entry): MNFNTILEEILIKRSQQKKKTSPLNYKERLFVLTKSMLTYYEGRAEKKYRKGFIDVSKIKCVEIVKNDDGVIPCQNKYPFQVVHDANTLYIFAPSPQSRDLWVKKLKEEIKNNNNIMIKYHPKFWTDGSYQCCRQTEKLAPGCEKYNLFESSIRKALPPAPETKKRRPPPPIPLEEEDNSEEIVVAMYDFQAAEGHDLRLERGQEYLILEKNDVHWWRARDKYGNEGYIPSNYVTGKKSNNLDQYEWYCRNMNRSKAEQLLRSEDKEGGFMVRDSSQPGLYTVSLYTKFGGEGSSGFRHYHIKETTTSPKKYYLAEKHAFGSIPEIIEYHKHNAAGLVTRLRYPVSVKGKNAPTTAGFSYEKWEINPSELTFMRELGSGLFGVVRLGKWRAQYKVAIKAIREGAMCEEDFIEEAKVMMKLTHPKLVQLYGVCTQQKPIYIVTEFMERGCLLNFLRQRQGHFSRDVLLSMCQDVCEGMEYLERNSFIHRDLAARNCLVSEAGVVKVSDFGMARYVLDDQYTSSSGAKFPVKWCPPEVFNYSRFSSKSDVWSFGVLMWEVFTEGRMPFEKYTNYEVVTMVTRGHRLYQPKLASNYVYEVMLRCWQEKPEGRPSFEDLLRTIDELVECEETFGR

[3] = target: T1, Tyrosine-protein kinase Tec (Homo sapiens); conditions: at 1 µM
[4] = target: Angiopoietin-1 receptor (Homo sapiens) (UniProt Q02763); conditions: at 0.1 µM
[5] = target: Angiopoietin-1 receptor (Homo sapiens) (UniProt Q02763); conditions: at 1 µM
[6] = target: T2, Non-receptor tyrosine-protein kinase TNK1 (Homo sapiens) (UniProt Q13470); conditions: at 0.1 µM
T2 sequence (whole entry): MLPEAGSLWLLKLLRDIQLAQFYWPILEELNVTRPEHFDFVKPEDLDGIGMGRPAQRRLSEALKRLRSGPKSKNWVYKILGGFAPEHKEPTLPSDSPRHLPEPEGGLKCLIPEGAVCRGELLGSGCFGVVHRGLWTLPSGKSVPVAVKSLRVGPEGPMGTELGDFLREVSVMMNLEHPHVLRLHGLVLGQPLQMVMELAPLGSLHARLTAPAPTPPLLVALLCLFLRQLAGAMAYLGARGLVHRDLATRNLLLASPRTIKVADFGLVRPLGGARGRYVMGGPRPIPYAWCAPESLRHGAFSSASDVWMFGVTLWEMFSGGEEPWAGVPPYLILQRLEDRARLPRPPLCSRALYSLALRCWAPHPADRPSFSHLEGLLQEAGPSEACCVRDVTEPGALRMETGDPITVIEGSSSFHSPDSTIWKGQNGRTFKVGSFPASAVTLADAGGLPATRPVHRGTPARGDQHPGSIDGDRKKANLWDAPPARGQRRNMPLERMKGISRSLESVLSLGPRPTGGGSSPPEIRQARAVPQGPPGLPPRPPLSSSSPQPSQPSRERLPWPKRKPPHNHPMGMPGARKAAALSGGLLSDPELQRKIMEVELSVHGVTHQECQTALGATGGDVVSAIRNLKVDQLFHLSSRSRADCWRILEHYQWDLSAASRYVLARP

[7] = target: T2, Non-receptor tyrosine-protein kinase TNK1 (Homo sapiens); conditions: at 1 µM
[8] = target: Activated CDC42 kinase 1 (Homo sapiens) (UniProt Q07912); conditions: at 0.1 µM
Activated CDC42 kinase 1 (Homo sapiens), sequence (Q07912 whole entry, looked up): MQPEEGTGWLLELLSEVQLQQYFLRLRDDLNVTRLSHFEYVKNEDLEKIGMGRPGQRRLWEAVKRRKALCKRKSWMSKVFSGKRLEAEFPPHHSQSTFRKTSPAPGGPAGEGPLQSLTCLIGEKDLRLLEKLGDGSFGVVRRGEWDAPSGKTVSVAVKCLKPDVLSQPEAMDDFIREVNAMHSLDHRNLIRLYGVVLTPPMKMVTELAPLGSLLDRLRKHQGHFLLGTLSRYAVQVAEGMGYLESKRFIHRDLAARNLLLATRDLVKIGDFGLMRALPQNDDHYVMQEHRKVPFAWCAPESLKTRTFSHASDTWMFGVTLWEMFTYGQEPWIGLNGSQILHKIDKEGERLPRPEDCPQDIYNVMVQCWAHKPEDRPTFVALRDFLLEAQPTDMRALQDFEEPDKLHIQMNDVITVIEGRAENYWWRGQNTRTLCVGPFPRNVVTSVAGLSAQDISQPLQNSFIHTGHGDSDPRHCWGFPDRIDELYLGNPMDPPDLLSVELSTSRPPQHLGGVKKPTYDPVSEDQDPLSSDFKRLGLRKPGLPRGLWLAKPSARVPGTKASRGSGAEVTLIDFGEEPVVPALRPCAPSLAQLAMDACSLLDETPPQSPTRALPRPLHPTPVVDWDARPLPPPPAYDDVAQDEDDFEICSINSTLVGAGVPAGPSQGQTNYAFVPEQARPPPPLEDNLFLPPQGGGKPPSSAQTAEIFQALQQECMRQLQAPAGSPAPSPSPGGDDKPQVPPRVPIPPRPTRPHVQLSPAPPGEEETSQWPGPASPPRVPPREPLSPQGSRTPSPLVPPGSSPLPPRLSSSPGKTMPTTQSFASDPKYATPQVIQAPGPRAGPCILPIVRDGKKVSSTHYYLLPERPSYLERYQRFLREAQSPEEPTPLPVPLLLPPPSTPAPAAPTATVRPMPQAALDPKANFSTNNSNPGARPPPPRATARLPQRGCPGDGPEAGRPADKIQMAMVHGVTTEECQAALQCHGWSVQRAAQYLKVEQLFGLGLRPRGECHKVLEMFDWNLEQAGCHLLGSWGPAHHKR

[9] = target: Activated CDC42 kinase 1 (Homo sapiens) (UniProt Q07912); conditions: at 1 µM
[10] = target: High affinity nerve growth factor receptor (Homo sapiens) (UniProt P04629); conditions: at 0.1 µM
High affinity nerve growth factor receptor (Homo sapiens), sequence (P04629 33-796 limits assumed): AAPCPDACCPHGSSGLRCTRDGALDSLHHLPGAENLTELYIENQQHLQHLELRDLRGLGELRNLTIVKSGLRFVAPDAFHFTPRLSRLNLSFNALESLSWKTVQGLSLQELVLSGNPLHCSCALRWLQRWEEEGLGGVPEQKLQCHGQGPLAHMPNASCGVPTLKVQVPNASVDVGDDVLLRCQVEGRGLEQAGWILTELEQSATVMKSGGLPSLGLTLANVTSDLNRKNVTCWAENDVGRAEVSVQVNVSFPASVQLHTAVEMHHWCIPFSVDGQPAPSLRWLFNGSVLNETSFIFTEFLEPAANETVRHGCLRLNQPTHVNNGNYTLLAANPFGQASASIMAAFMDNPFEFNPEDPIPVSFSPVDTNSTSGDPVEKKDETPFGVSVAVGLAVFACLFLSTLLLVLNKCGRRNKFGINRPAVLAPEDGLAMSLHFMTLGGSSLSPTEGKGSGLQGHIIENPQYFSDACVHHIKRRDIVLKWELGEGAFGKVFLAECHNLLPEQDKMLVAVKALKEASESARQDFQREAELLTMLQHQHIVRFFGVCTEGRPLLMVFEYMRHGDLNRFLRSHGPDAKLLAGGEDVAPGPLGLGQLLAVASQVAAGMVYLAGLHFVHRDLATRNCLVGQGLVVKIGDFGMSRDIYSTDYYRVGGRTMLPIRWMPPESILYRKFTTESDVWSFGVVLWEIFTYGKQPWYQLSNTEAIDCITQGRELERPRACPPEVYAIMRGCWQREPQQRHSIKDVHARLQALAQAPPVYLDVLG

[11] = target: High affinity nerve growth factor receptor (Homo sapiens) (UniProt P04629); conditions: at 1 µM
[12] = target: BDNF/NT-3 growth factors receptor (Homo sapiens) (UniProt Q16620); conditions: at 0.1 µM
BDNF/NT-3 growth factors receptor (Homo sapiens), sequence (Q16620 32-822 limits assumed): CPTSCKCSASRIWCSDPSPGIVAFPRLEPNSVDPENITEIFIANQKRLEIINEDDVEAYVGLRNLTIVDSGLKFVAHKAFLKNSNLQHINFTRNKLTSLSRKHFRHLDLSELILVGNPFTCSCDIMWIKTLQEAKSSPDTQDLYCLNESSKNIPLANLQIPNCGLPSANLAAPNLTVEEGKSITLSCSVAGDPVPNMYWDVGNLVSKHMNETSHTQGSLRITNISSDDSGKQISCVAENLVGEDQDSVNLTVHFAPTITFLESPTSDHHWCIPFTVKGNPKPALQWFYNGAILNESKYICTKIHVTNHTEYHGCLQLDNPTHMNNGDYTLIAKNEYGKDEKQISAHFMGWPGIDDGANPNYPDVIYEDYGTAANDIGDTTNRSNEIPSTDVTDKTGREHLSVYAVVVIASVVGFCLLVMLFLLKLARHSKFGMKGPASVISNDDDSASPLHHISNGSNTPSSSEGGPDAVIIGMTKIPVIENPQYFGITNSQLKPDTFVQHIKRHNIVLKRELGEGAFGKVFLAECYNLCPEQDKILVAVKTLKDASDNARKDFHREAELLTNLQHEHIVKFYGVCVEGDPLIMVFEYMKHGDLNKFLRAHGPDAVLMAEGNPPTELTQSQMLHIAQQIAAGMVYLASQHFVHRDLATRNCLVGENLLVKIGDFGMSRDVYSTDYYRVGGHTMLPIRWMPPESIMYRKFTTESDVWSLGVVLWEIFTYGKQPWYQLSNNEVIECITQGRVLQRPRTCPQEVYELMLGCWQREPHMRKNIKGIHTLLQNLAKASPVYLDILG

[13] = target: BDNF/NT-3 growth factors receptor (Homo sapiens) (UniProt Q16620); conditions: at 1 µM
[14] = target: NT-3 growth factor receptor (Homo sapiens) (UniProt Q16288); conditions: at 0.1 µM
NT-3 growth factor receptor (Homo sapiens), sequence (Q16288 32-839 limits assumed): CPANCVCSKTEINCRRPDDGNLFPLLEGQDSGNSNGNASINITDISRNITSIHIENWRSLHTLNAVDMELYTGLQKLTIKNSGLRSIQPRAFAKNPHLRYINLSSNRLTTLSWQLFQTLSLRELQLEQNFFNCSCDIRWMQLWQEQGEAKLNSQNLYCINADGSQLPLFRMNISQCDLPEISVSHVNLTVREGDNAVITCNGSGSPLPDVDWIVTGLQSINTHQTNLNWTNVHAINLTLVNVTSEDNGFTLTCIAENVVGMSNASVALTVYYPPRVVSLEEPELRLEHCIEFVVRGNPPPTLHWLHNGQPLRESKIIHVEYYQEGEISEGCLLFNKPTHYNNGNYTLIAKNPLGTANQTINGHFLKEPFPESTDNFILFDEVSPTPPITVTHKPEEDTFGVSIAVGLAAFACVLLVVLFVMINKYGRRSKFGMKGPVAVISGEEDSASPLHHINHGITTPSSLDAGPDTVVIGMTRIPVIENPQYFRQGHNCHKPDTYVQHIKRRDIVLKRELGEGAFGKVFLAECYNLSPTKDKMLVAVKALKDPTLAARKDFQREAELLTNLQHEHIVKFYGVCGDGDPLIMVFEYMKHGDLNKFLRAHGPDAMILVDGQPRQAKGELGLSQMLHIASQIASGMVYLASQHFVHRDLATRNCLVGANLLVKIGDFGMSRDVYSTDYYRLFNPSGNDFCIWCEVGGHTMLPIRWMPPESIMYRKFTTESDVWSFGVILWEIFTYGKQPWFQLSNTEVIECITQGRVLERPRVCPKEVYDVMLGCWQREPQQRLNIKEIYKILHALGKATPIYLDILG

[15] = target: NT-3 growth factor receptor (Homo sapiens) (UniProt Q16288); conditions: at 1 µM
[16] = target: T3, Tyrosine-protein kinase TXK (Homo sapiens) (UniProt P42681); conditions: at 0.1 µM
T3 sequence (whole entry): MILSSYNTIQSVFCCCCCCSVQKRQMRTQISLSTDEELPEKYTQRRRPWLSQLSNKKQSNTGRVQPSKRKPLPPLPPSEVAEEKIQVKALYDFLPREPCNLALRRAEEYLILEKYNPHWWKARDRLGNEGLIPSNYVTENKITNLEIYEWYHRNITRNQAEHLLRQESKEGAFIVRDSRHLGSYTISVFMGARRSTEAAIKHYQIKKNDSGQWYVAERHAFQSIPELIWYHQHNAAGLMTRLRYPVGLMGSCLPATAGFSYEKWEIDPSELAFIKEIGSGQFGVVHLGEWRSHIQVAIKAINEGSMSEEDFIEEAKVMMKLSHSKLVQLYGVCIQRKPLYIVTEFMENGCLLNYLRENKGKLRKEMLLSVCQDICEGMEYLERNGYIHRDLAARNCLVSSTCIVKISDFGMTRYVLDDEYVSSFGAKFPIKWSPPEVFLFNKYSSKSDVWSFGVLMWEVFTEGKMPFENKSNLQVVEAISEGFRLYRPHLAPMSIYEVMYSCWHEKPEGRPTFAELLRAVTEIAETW

[17] = target: T3, Tyrosine-protein kinase TXK (Homo sapiens); conditions: at 1 µM
[18] = target: Non-receptor tyrosine-protein kinase TYK2 (Homo sapiens) (UniProt P29597); conditions: at 0.1 µM;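 also: each value is a mean of the inhibition readings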
Non-receptor tyrosine-protein kinase TYK2 (Homo sapiens), sequence (P29597 whole entry): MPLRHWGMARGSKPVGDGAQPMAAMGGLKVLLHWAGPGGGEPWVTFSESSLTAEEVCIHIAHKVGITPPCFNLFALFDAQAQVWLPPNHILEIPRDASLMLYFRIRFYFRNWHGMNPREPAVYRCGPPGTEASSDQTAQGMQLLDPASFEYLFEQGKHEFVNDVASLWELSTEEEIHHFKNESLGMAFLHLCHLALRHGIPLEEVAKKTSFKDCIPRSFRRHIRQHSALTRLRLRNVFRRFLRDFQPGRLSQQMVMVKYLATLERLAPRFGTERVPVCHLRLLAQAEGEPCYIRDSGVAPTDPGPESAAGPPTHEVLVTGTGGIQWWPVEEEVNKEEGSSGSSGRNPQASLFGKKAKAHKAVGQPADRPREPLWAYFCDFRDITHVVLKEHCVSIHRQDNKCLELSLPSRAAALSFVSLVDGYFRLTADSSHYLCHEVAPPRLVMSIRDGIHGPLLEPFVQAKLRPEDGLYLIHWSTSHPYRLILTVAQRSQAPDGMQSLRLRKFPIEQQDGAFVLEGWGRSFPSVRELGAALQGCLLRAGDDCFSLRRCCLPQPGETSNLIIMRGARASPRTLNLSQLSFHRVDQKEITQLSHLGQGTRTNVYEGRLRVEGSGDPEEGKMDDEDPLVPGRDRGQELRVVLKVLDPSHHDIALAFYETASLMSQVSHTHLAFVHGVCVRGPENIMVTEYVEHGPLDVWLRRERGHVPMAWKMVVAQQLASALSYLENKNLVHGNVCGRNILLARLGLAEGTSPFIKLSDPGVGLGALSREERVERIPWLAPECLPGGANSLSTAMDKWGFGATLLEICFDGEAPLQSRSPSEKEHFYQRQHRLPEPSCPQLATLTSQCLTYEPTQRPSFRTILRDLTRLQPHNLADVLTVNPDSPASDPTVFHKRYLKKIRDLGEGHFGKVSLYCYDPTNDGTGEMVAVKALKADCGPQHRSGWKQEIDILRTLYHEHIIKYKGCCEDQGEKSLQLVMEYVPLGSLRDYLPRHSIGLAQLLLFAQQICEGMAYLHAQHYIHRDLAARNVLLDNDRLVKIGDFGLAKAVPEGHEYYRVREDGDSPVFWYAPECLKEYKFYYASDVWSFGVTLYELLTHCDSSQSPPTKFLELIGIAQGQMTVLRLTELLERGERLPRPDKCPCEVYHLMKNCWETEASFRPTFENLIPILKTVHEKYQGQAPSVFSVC

[19] = target: T4, Dual specificity protein kinase TTK (Homo sapiens) (UniProt P33981); conditions: at 1 µM;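 also: reported figures are mean TTK inhibition at 1 µM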
T4 sequence (whole entry): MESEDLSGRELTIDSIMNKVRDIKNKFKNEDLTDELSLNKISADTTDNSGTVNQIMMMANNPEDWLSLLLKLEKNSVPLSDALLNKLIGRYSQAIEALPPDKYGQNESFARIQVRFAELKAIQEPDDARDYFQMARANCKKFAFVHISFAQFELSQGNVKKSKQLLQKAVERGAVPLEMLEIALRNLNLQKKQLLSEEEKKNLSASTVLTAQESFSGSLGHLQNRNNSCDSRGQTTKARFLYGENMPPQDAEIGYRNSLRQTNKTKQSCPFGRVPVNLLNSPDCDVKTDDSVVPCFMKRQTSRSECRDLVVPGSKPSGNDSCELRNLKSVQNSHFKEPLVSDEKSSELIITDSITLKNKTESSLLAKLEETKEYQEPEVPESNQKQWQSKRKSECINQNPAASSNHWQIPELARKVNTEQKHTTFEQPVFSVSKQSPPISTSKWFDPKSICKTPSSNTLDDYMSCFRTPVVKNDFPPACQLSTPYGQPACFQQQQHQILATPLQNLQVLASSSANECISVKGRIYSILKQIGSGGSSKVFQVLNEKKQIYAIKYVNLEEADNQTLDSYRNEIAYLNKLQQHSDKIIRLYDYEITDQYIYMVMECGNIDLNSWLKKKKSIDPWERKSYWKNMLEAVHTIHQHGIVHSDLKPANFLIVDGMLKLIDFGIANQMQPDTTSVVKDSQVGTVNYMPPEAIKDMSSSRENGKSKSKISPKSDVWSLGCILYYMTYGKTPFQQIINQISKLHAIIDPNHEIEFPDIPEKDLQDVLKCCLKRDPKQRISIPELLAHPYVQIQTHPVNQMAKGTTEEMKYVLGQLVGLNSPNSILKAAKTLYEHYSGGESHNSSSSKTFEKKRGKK

[20] = target: T5, Aurora kinase A (Homo sapiens) (UniProt O14965); conditions: at 0.1 µM;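 also: each reported value is a mean percent inhibition of Aurora-A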
T5 sequence (whole entry): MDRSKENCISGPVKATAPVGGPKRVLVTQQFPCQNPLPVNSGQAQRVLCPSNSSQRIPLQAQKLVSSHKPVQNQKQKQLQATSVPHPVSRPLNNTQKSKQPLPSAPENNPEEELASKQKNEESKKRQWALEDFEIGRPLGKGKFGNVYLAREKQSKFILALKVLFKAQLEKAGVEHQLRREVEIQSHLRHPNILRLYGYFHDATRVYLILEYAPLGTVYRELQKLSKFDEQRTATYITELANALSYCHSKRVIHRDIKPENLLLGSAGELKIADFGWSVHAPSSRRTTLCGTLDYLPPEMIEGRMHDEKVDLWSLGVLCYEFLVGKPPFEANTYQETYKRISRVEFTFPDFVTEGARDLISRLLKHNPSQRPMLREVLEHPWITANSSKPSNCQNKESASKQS

Row | SMILES | inhibition [1] | inhibition [2] | inhibition [3] | inhibition [4] | inhibition [5] | inhibition [6] | inhibition [7] | inhibition [8] | inhibition [9] | inhibition [10] | inhibition [11] | inhibition [12] | inhibition [13] | inhibition [14] | inhibition [15] | inhibition [16] | inhibition [17] | inhibition [18] | inhibition [19] | inhibition [20]
1 | Nc1nonc1-c1nc2cnccc2n1C1CC1 | -1.65% and 0.1% | 4.66% and -0.83% | 7.39% and -0.23% | 1.33% and 1.27% | 5.19% and 4.75% | 3.99% and 1.62% | 9.35% and 9.64% | 1.76% and 0.5% | 3.72% and 0.02% | 3.67% and -0.15% | 0.83% and 3.35% | 1.21% and 3.09% | 3.17% and -0.36% | 2.17% and 1.89% | 3.84% and 1.11% | 4.13% and -0.96% | 5.76% and -3.04% | -4.88% and 0.09% | 5.15% and -6.34% | 3.77% and -2.63%
2 | CN1CCC(n2cnc(-c3ccc(F)cc3)c2-c2ccnc(NCCO)n2)CC1 | -1.12% | 6.05% | 5.09% | 1.8% | 3.36% | 4.89% | 10.8% | 1.7% | 2.83% | 2.11% | 2.02% | 2.35% | 6.67% | 4.76% | 5.91% | 2.5% | 2.52% | -3.21% | 2.05% | 1.7%
3 | Cc1ccc(-c2cc3c(NC(=O)C4CC4)ncnc3o2)cc1 | -1.6% | 5.2% | 13.1% | 3.09% | 4.4% | 3.37% | 6.56% | 1.58% | 4.37% | 4.74% | 1.15% | 1.73% | 4.58% | 2.91% | 4.4% | 3.92% | 8.76% | -1.91% | 10.2% | 3.75%

From ChEMBL document CHEMBL1961873, “Compounds: GSK PKIS; Assays: Nanosyn kinase panel” (2012)
